Measurements published in paper PMC5540273 (PLoS ONE, 2017).

Experiments:
Conditions in all cases: concentration: 1 μM, replicates: in singlicate; n = 1
FLT3-autoinhibited = test system: FLT3-autoinhibited
FLT3 = test system: FLT3
FLT4 = test system: FLT4
FRK = test system: FRK
FYN = test system: FYN
GAK = test system: GAK
GCN2(Kin.Dom.2,S808G) = test system: T1, GCN2(Kin.Dom.2,S808G)
T1 construct: gene EIF2AK4

GRK1 = test system: GRK1
GRK2 = test system: T2, GRK2
T2 construct: gene ADRBK1

GRK3 = test system: T3, GRK3
T3 construct: gene ADRBK2

GRK4 = test system: GRK4
GRK7 = test system: GRK7
GSK3A = test system: GSK3A
GSK3B = test system: GSK3B
HASPIN = test system: T4, HASPIN
T4 construct: gene GSG2

HCK = test system: HCK
HIPK1 = test system: HIPK1
HIPK2 = test system: HIPK2
HIPK3 = test system: HIPK3
HIPK4 = test system: HIPK4
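Also: KINOMEscan kinase panel screen.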

## Cc1c2ccc(N(C)c3ccnc(Nc4cccc(S(N)(=O)=O)c4)n3)cc2nn1Cc1ccccc1.Cl.Cl [GW787226]
FLT3-autoinhibited
  %Inh: 29%
FLT3
  %Inh: 98.5%
FLT4
  %Inh: 99.9%
FRK
  %Inh: 65%
FYN
  %Inh: 75%
GAK
  %Inh: 0%
GCN2(Kin.Dom.2,S808G)
  %Inh: 62%
GRK1
  %Inh: 0%
GRK2
  %Inh: 0%
GRK3
  %Inh: 0%
GRK4
  %Inh: 21%
GRK7
  %Inh: 0%
GSK3A
  %Inh: 0%
GSK3B
  %Inh: 0%
HASPIN
  %Inh: 0%
HCK
  %Inh: 91.7%
HIPK1
  %Inh: 23%
HIPK2
  %Inh: 0%
HIPK3
  %Inh: 0%
HIPK4
  %Inh: 0%

## COc1ccc(Nc2nccc(N3CCC(NC(=O)Nc4cccc(C(C)=O)c4)C3)n2)cc1 (centres unmarked) [GSK1379731]
FLT3-autoinhibited
  %Inh: 0%
FLT3
  %Inh: 34%
FLT4
  %Inh: 4%
FRK
  %Inh: 0%
FYN
  %Inh: 1%
GAK
  %Inh: 0%
GCN2(Kin.Dom.2,S808G)
  %Inh: 0%
GRK1
  %Inh: 0%
GRK2
  %Inh: 0%
GRK3
  %Inh: 4%
GRK4
  %Inh: 0%
GRK7
  %Inh: 0%
GSK3A
  %Inh: 22%
GSK3B
  %Inh: 7%
HASPIN
  %Inh: 17%
HCK
  %Inh: 0%
HIPK1
  %Inh: 0%
HIPK2
  %Inh: 0%
HIPK3
  %Inh: 1%
HIPK4
  %Inh: 0%

## O=C(NCCNc1ccnc(Nc2ccc(F)cc2)n1)Nc1ccccc1F [GSK1379880]
FLT3-autoinhibited
  %Inh: 0%
FLT3
  %Inh: 0%
FLT4
  %Inh: 0%
FRK
  %Inh: 0%
FYN
  %Inh: 28%
GAK
  %Inh: 0%
GCN2(Kin.Dom.2,S808G)
  %Inh: 3%
GRK1
  %Inh: 0%
GRK2
  %Inh: 0%
GRK3
  %Inh: 23%
GRK4
  %Inh: 0%
GRK7
  %Inh: 0%
GSK3A
  %Inh: 2%
GSK3B
  %Inh: 0%
HASPIN
  %Inh: 0%
HCK
  %Inh: 0%
HIPK1
  %Inh: 0%
HIPK2
  %Inh: 0%
HIPK3
  %Inh: 19%
HIPK4
  %Inh: 0%

## CN1c2ccc(CNc3ccc(F)cc3)cc2-c2c(cnn2C)S1(=O)=O
FLT3-autoinhibited
  %Inh: 0%
FLT3
  %Inh: 36%
FLT4
  %Inh: 0%
FRK
  %Inh: 1%
FYN
  %Inh: 4%
GAK
  %Inh: 0%
GCN2(Kin.Dom.2,S808G)
  %Inh: 15%
GRK1
  %Inh: 10%
GRK2
  %Inh: 0%
GRK3
  %Inh: 0%
GRK4
  %Inh: 0%
GRK7
  %Inh: 0%
GSK3A
  %Inh: 22%
GSK3B
  %Inh: 0%
HASPIN
  %Inh: 33%
HCK
  %Inh: 4%
HIPK1
  %Inh: 35%
HIPK2
  %Inh: 0%
HIPK3
  %Inh: 0%
HIPK4
  %Inh: 0%

## COc1ccc(Nc2ncc(C#N)c(Nc3ccccc3C(N)=O)n2)cc1N1CCN(C)CC1.Cl [GSK1558669]
FLT3-autoinhibited
  %Inh: 99.9%
FLT3
  %Inh: 99.8%
FLT4
  %Inh: 100%
FRK
  %Inh: 83%
FYN
  %Inh: 96.8%
GAK
  %Inh: 98.1%
GCN2(Kin.Dom.2,S808G)
  %Inh: 100%
GRK1
  %Inh: 55%
GRK2
  %Inh: 35%
GRK3
  %Inh: 0%
GRK4
  %Inh: 96%
GRK7
  %Inh: 46%
GSK3A
  %Inh: 99.8%
GSK3B
  %Inh: 99.8%
HASPIN
  %Inh: 88%
HCK
  %Inh: 98.8%
HIPK1
  %Inh: 100%
HIPK2
  %Inh: 98.8%
HIPK3
  %Inh: 99.8%
HIPK4
  %Inh: 89%

## Cl.Nc1ncnc2occ(-c3ccc(NC(=O)Nc4cc(C(F)(F)F)ccc4F)cc3)c12 [SB-707548]
FLT3-autoinhibited
  %Inh: 83%
FLT3
  %Inh: 99.4%
FLT4
  %Inh: 100%
FRK
  %Inh: 95.7%
FYN
  %Inh: 22%
GAK
  %Inh: 0%
GCN2(Kin.Dom.2,S808G)
  %Inh: 8%
GRK1
  %Inh: 12%
GRK2
  %Inh: 0%
GRK3
  %Inh: 36%
GRK4
  %Inh: 0%
GRK7
  %Inh: 0%
GSK3A
  %Inh: 68%
GSK3B
  %Inh: 8%
HASPIN
  %Inh: 0%
HCK
  %Inh: 71%
HIPK1
  %Inh: 63%
HIPK2
  %Inh: 50%
HIPK3
  %Inh: 77%
HIPK4
  %Inh: 99.2%

## O=c1cc(N2CCOCC2)nc2n(Cc3cccc(Cl)c3Cl)c(C3CC3)nn12 [GSK2358994]
FLT3-autoinhibited
  %Inh: 0%
FLT3
  %Inh: 10%
FLT4
  %Inh: 10%
FRK
  %Inh: 0%
FYN
  %Inh: 6%
GAK
  %Inh: 11%
GCN2(Kin.Dom.2,S808G)
  %Inh: 0%
GRK1
  %Inh: 0%
GRK2
  %Inh: 0%
GRK3
  %Inh: 0%
GRK4
  %Inh: 0%
GRK7
  %Inh: 0%
GSK3A
  %Inh: 4%
GSK3B
  %Inh: 0%
HASPIN
  %Inh: 0%
HCK
  %Inh: 0%
HIPK1
  %Inh: 16%
HIPK2
  %Inh: 0%
HIPK3
  %Inh: 16%
HIPK4
  %Inh: 0%
